PubChem BioAssay (NCATS)
Records with an inconclusive call do not appear. Entries that show only a call come without a potency. Activity calls are given as the source filed them. Unless noted, calls come from the whole dose curve; as a rule, active = well fitted curve in the direction sought with a large enough effect; inconclusive = small, poorly fitted or top-dose-only effect, or another doubt; inactive = no such curve, though single readings can be large; an effect the other way counts as inactive or inconclusive.

What was measured:
[1] = qHTS for differential inhibitors of proliferation of Plasmodium falciparum line D10 (AID 1877);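 note: parasites grown with compound for 72 h before DNA staining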; note: potency is the fitted concentration of half-maximal effect
[2] = qHTS for differential inhibitors of proliferation of Plasmodium falciparum line Dd2 (AID 1882); conditions: Potency: Plasmodium falciparum Dd2 proliferation inhibition; note: nearly all actives have a fitted effect of over 65% in size; note: potency is the fitted concentration of half-maximal effect
How it was run: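 SYBR Green DNA fluorescence (ex 485, em 535 nm) after overnight lysis quantifies parasite growth; compound exposure lasted 72 h at 37 C on infected red cells at 2.5% hematocrit, 0.3% parasitemia (final). Artemisinin 0.29 uM and vehicle wells define normalization.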

[3] = qHTS for differential inhibitors of proliferation of Plasmodium falciparum line W2 (AID 1883); conditions: Potency: Plasmodium falciparum W2 proliferation inhibition;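 note: parasites grown with compound for 72 h before lysis and staining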; note: potency is the fitted concentration of half-maximal effect
[4] = qHTS for differential inhibitors of proliferation of Plasmodium falciparum line HB3 (AID 1886); conditions: Potency: Plasmodium falciparum HB3 proliferation inhibition;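 note: parasites grown with compound for 72 h before SYBR Green readout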; note: potency is the fitted concentration of half-maximal effect
[5] = target: Ferritin light chain (Equus caballus) (UniProt P02791); experiment: qHTS Validation Assay for Identification of Novel General Anesthetics (AID 2323); note: series mostly up to about 77 µM
How it was run: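 Normalized fluorescence response, scaled between free 1-AMA and 1-AMA/apoferritin complex, fitted to a four-parameter Hill equation for concentration-effect values. Binding mix: 10 uM horse-spleen apoferritin, 50% saturated 1-AMA in PBS; read 380/535 nm after 10 min.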

[6] = target: ATP-dependent DNA helicase Q1 (Homo sapiens) (UniProt P46063); experiment: qHTS Validation Assay for Inhibitors of RecQ-Like Dna Helicase 1 (RECQ1) (AID 2353)
How it was run: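 RECQ1T1 50 nM; forked duplex (20 bp + 30-nt ss tails) 200 nM, ATP 2 mM final; pH 8.0, 2 mM MgCl2, 2.5 ug/ml poly(dI-dC); 15 min compound preincubation; discontinuous kinetic read over 2 h at RT.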

[7] = target: RecQ-like DNA helicase BLM (Homo sapiens) (UniProt P54132); experiment: qHTS Validation Assay for Inhibitors of Bloom's syndrome helicase (BLM) (AID 2364)
How it was run: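 Forked 20-bp duplex substrate (200 nM, TAMRA/BHQ-2) plus 2 mM ATP added after 15 min compound preincubation with 50 nM enzyme, pH 8.0, poly(dI-dC) 2.5 ug/ml. Strand separation followed by fluorescence (525/598 nm) over 2 h, normalized to enzyme-free and DMSO controls.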

[8] = Cytometric Cell-Based qHTS for Inhibitors of the mTORC1 Signaling Pathway in MEF (Tsc2-/-, p53-/-) Cells (AID 2660);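 note: Tsc2 and p53 null MEFs carrying empty vector with compound for 24 h; percent of cells above a phospho-rpS6 to PI ratio cutoff in each well; series mostly up to about 38 µM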
How it was run: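 Cells are plated, treated with compound for 24 hrs at 37 degree Celsius, then fixed, blocked and immunostained for phospho-rpS6 Ser235/236. Propidium iodide counterstain follows. Per-well % positive cells is derived from the PI-normalized phospho-S6 signal.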

[9] = High Content Imaging Cell-Based qHTS for Inhibitors of the mTORC1 Signaling Pathway in MEF (Tsc2-/-, p53-/-) Cells (AID 2666);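 note: percent of cells scored positive for phospho-rpS6 Ser235/236 immunostaining by imaging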; note: potency is the fitted concentration of half-maximal effect
How it was run: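 Tsc2-/-, p53-/- MEFs (empty-vector stable) grown in DMEM + 10% FBS were exposed to compounds for 24 hrs at 37 degree Celsius, fixed, and stained with Alexa-488 anti-phospho-rpS6 Ser235/236 plus Hoechst. Imaging gave the percentage of positive cells per well.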

[10] = High Content Imaging Cell-Based qHTS for Inhibitors of the mTORC1 Signaling Pathway in MEF Cells (AID 2667); note: potency is the fitted concentration of half-maximal effect
How it was run: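 Tsc2-/-, p53-/- MEFs stably re-expressing WT Tsc2, grown in DMEM + 10% FBS, were treated with compounds for 24 hrs at 37 degree Celsius, fixed, and stained with Alexa-488 phospho-rpS6 Ser235/236 antibody plus Hoechst; results given as % positive cells.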

[11] = Cytometry Cell-Based qHTS for Inhibitors of the mTORC1 Signaling Pathway in MEF cells (AID 2668); note: potency is the fitted concentration of half-maximal effect
How it was run: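 In MEFs grown in DMEM + 10% FBS, a 24 hrs compound exposure preceded imaging of phospho-rpS6 Ser235/236 by laser-scanning cytometry.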

[12] = Validation screen for small molecules that induce DNA re-replication in MCF 10A normal breast cells (AID 463097); note: nearly all actives have a fitted effect of over 60% in size; note: potency is the fitted concentration of half-maximal effect
How it was run: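 Following 48 hr compound incubation (37 C, 5% CO2), MCF 10A cells receive Hoechst for 40 min at 37 C. Nuclei are then scanned (excitation 405 nm, emission 500-530 nm) for total fluorescence intensity.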

[13] = target: Ubiquitin carboxyl-terminal hydrolase 2 (Homo sapiens) (UniProt O75604); experiment: qHTS Validation Assay for Inhibitors of Ubiquitin-specific Protease USP2a Using CHOP2 as the Reporter (AID 463106)
How it was run: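 Readout was coupled fluorescence (Ex 485/Em 531 nm), read 60 min after adding 25 nM final Ub-CHOP2 and 25 nM reporter substrate. Beforehand, 10 nM final USP2 core had 30 min at RT with compound in pH 8.0 buffer. Curves were fitted after normalization to NEM and flagged for artifacts using time-zero reads.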

[14] = target: DNA polymerase III PolC-type (Bacillus subtilis (strain 168)) (UniProt P13267); experiment: qHTS Validation Assay for the Inhibitors of DNA Replication in Gram-Positive Bacteria (AID 485295); note: potency is the fitted concentration of half-maximal effect
How it was run: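 Inhibition of DNA synthesis by the reconstituted PolC holoenzyme, monitored through PicoGreen staining of dsDNA formed from ssM13Gori, dNTPs and NTPs, with compound preincubation and room-temperature reaction.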

[15] = target: Tumor susceptibility gene 101 protein (Homo sapiens) (UniProt Q99816); experiment: qHTS Validation Assay for Iinhibitors of HIV-1 Budding by Blocking the Interaction of PTAP/TSG101 (AID 485342; calls by dose curve)
How it was run: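 Compound wells held the Tsg101 binding domain (10 uM) and a FITC-conjugated PTAP peptide (50 nM) in buffer at pH 7.5 containing 0.15 M NaCl and 0.01% Tween 20; polarization was recorded after 20 min, r.t.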

[16] = qHTS Validation Assay to Find Inhibitors of Chronic Active B-Cell Receptor Signaling (AID 485345; active = well fitted curve in the direction sought with a large enough effect in the main read-out, with a control signal flat, not every such curve was filed as active)
How it was run: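 Read-out: ratio of filter-corrected green (IkappaBalpha fusion) to red (native) luciferase signal in doxycycline-induced TMD8 cells after 4 h at 37C. Titration spanned 46 uM–3 nM; Data were normalised to basal cells and 10 uM MG-132 wells.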

[17] = qHTS Assay for Modulators of Human Peripheral Myelin Protein 22 (PMP22) Expression/Activity (AID 1967; active = well fitted curve in the direction sought with a large enough effect in the signal ratio; the % refers to the signal ratio)
How it was run: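 Engineered MSC80 cells, Pmp22-promoter green and EF-alpha red luciferase reporters; 24h compound treatment at 37 °C. Concentration-response fits on green, red and ratio signals, each overlap-corrected, with %Activity normalized to untreated wells.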

Chain of Ferritin light chain (Equus caballus) (P02791 2-175 limits assumed): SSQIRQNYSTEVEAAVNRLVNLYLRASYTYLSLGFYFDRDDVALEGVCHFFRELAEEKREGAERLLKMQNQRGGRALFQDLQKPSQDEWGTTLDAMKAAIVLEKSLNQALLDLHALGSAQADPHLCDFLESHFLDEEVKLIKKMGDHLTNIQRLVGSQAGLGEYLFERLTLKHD
Chain of DNA polymerase III PolC-type (Bacillus subtilis (strain 168)) (P13267 whole entry, looked up): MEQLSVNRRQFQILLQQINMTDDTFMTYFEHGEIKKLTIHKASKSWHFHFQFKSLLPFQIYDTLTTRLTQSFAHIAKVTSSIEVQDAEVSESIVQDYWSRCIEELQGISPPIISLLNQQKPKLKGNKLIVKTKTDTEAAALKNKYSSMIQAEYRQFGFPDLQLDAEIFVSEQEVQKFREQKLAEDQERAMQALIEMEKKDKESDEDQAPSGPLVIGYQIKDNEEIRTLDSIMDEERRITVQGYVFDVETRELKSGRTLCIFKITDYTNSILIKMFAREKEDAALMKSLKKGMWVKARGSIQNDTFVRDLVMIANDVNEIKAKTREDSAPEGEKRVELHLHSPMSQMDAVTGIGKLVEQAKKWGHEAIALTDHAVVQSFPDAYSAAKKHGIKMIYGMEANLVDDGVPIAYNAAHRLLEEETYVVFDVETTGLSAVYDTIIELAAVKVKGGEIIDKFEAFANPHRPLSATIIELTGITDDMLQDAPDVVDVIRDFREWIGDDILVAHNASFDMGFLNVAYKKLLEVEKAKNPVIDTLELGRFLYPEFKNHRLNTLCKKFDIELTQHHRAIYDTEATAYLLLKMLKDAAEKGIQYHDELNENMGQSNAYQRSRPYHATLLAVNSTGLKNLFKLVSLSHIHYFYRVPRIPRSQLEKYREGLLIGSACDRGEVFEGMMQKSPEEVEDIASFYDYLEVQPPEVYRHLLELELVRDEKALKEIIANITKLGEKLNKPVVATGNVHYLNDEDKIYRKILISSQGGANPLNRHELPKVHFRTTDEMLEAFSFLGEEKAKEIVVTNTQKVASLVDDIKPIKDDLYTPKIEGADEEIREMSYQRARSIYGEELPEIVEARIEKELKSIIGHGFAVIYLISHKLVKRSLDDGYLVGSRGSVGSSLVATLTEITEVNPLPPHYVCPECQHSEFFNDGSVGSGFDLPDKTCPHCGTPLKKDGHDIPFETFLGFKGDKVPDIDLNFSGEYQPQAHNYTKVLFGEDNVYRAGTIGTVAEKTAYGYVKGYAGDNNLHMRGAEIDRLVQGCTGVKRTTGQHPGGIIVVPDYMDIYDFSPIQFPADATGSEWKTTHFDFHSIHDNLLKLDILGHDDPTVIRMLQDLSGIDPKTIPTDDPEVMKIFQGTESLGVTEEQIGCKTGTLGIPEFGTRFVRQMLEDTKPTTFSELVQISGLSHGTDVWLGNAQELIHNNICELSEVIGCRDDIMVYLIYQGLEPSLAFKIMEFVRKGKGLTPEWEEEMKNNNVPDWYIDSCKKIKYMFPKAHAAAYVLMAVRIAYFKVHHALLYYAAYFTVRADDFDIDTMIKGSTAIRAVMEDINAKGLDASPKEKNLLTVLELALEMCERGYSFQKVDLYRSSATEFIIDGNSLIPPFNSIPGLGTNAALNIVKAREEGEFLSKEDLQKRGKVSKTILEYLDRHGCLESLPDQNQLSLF
Chain of RecQ-like DNA helicase BLM (Homo sapiens) (P54132 whole entry, looked up): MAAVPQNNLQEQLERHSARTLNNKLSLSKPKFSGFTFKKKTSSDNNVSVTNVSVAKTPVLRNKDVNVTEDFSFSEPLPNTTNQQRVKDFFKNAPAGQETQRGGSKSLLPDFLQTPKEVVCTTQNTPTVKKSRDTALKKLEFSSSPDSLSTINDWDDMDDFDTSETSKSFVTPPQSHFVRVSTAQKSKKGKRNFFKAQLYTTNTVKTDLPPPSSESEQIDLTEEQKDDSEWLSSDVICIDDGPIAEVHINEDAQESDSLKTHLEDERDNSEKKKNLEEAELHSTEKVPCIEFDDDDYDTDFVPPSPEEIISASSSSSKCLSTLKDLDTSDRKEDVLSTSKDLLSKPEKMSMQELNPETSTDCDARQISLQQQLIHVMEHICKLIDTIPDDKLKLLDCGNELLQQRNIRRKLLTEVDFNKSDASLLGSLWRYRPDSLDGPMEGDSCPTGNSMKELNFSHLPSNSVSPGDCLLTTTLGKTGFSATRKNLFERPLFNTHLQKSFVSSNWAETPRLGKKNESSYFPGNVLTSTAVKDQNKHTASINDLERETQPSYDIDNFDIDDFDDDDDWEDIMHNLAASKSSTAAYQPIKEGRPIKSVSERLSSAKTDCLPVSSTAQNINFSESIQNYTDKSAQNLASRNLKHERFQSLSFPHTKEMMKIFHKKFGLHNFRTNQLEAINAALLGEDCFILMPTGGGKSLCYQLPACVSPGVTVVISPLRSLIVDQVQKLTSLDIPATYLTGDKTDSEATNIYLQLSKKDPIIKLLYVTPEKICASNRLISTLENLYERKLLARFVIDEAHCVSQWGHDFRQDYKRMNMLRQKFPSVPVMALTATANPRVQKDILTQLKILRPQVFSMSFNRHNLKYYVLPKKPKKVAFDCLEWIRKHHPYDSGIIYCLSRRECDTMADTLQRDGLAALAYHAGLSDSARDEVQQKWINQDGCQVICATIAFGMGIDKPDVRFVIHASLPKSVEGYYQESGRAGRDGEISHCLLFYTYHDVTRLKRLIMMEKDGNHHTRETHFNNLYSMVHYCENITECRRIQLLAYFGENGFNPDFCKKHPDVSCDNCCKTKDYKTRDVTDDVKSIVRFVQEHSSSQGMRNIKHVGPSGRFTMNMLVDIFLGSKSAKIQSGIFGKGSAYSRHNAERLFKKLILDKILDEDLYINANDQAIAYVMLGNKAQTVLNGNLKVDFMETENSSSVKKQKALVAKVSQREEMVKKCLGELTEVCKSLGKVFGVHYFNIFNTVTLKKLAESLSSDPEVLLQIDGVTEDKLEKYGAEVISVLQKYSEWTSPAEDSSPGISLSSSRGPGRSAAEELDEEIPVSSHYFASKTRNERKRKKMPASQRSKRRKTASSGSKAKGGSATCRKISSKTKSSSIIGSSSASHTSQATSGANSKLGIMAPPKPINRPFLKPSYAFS
Chain of Ubiquitin carboxyl-terminal hydrolase 2 (Homo sapiens) (O75604 whole entry, looked up): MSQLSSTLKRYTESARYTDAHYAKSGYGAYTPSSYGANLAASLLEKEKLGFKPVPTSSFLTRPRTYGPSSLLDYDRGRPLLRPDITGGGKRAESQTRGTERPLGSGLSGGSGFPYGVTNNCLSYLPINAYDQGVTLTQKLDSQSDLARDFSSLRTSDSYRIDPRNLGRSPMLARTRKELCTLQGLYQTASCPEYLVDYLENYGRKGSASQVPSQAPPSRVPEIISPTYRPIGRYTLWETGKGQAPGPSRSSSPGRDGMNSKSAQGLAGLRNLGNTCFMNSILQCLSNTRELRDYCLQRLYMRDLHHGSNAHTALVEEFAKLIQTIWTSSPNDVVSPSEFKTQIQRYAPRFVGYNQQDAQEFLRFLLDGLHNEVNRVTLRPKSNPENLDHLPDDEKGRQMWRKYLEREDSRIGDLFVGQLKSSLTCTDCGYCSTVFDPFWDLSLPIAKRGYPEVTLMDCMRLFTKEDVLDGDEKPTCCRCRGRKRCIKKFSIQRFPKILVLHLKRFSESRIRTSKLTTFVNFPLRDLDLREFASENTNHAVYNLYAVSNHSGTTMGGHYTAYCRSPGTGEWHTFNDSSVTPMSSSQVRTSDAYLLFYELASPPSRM
Chain of Tumor susceptibility gene 101 protein (Homo sapiens) (Q99816 whole entry, looked up, the tested form may be a part): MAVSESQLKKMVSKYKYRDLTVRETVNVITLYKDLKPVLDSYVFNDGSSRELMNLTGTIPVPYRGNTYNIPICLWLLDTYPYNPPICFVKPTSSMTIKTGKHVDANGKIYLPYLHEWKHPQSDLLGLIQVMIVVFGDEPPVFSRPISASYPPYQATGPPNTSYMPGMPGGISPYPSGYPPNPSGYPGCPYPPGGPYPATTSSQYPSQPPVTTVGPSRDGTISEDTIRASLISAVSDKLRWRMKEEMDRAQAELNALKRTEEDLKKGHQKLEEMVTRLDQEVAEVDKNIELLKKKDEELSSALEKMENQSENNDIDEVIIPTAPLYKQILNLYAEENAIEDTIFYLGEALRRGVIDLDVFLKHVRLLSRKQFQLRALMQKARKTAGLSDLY
Chain of ATP-dependent DNA helicase Q1 (Homo sapiens) (P46063 whole entry, looked up): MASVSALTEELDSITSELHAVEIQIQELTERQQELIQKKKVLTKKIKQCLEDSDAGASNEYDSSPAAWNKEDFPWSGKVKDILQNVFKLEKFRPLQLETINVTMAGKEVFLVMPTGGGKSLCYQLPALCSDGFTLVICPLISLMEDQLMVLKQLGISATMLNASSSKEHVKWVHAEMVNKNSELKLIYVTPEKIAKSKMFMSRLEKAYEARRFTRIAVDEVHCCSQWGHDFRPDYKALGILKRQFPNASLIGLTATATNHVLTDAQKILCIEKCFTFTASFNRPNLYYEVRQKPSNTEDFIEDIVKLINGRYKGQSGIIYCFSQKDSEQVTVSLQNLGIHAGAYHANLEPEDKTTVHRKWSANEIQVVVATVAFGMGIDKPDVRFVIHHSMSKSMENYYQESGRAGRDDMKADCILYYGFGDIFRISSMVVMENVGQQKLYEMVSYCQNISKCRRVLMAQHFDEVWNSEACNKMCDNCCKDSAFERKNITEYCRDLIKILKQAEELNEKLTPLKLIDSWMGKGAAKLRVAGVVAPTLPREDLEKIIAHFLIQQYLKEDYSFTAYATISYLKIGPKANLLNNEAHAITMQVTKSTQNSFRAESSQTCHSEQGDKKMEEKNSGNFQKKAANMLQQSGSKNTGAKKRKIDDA

Row | Compound | Potency [1] | Potency [2] | Potency [3] | Potency [4] | Potency [5] | Potency [6] | Potency [7] | outcome [8] | Potency [9] | Potency [10] | Potency [11] | Potency [12] | Potency [13] | Potency [14] | outcome [15] | outcome [16] | outcome [17]
1 | C=CC[C@H](N)C(=O)O | inactive | inactive | inactive | inactive | inactive | inactive | inactive | inactive | inactive | inactive | inactive | inactive | inactive | inactive | inactive | inactive | 
2 | O=c1[nH]ccc2c(O)cccc12 | inactive | inactive | inactive | inactive | inactive | inactive |  | inactive | inactive | inactive | inactive | inactive | inactive | inactive | inactive |  | 
3 | COc1ccc(NC(=O)c2ccc(-c3ccc(-c4noc(C)n4)cc3C)cc2)cc1N1CCN(C)CC1 | 2.51 µM (active) | 5.62 µM (active) | 3.98 µM (active) | 2.82 µM (active) | inactive | inactive | inactive |  | 16.5 µM (active) | 5.85 µM (active) | 5.85 µM (active) | 12.6 µM (active) | inactive | inactive | inactive |  | 
4 | N#CC(=C(\N)Sc1ccccc1N)/C(C#N)=C(/N)Sc1ccccc1N | 2 µM (active) | 7.08 µM (active) | 2.82 µM (active) | 4.47 µM (active) |  | inactive |  | inactive | inactive |  |  | 7.94 µM (active) | inactive | inactive | inactive |  | inactive
5 | CC1CCN=C(N)S1 (stereo not given) | inactive | inactive | 11.2 µM (active) | inactive | inactive | inactive |  | inactive | inactive | inactive | inactive | inactive | inactive | inactive |  |  | 
6 | Oc1ccc(Cn2cc[nH]c2=S)cc1 | inactive | inactive | inactive | inactive | inactive | inactive |  | inactive | inactive | inactive | inactive | inactive |  | inactive | inactive | inactive | inactive
7 | CCCCCCCCCCCCCCCCCCOC[C@H](COP(=O)([O-])OCC[N+](C)(C)C)OC | inactive | inactive | inactive | inactive |  | inactive |  | inactive | inactive | inactive | inactive |  | inactive |  | inactive |  | inactive
8 | O=C(O)/C=C/c1cnc[nH]1 | inactive | inactive | inactive | inactive |  | inactive |  | inactive | inactive | inactive | inactive | inactive | inactive | inactive | inactive | inactive | inactive
9 | CC(N)=NCCCC[C@@H](N)C(=O)O | inactive | inactive | inactive | inactive | inactive | inactive |  | inactive | inactive | inactive | inactive | inactive |  | inactive |  | inactive | inactive
10 | NS(=O)(=O)c1cccc2c1c([N+](=O)[O-])cc1nc(O)c(O)nc12 | inactive | inactive | 11.2 µM (active) | inactive | inactive | inactive |  | inactive | inactive | inactive | inactive | inactive |  | inactive | inactive |  | inactive
11 | CO/N=C(\C(=O)N[C@@H]1C(=O)N2C(C(=O)O)=C(CSc3nc(=O)c(O)nn3C)CSC12)c1csc(N)n1 (stereo not given in full) | inactive | inactive | inactive | inactive | inactive |  |  | inactive | inactive | inactive | inactive | inactive | inactive | inactive | inactive | inactive | inactive
12 | NC1(C(=O)O)CCCCC1 | inactive | inactive | inactive | inactive | inactive | inactive |  | inactive | inactive | inactive |  | inactive | inactive | inactive | inactive | inactive | inactive
13 | O=C(O)C1CN(CCCP(=O)(O)O)CCN1 (stereo not given) | inactive | inactive | inactive | inactive |  |  | inactive | inactive | inactive | inactive | inactive | inactive | inactive | inactive | inactive |  | inactive
14 | CCCCCCCCCCCCCCSCC(=O)O | inactive | inactive | inactive | inactive |  | inactive |  | inactive | inactive | inactive | inactive |  | inactive | inactive | inactive | inactive | inactive
15 | C[C@@]1(C2CCCC2)Cc2cc(OCC(=O)O)c(Cl)c(Cl)c2C1=O | inactive | inactive | inactive | inactive | inactive | inactive |  | inactive | inactive | inactive |  | inactive | inactive | inactive |  | inactive | inactive
16 | O=c1cc(O)cc(/C=C/c2ccc(O)c(O)c2)o1 | 11.2 µM (active) | inactive | 11.2 µM (active) | 11.2 µM (active) | inactive | inactive |  | inactive | inactive | inactive | inactive | inactive | inactive | 21.2 µM (active) | inactive |  | 
17 | CCCCC[C@H](CC(=O)NO)C(=O)N[C@H](C(=O)N1CCC[C@H]1CO)C(C)C | 1.58 µM (active) | 3.55 µM (active) | 2.51 µM (active) | 2.82 µM (active) | inactive | inactive | inactive | inactive | inactive | inactive |  | inactive | inactive |  |  |  | 
18 | N[C@@H](Cc1ccc(F)cc1)C(=O)O | 17.8 µM (active) | inactive | 11.2 µM (active) | 12.6 µM (active) | inactive | inactive | inactive | inactive | inactive | inactive |  | inactive | inactive | inactive | inactive |  | 
19 | CSC(=N)N | inactive | inactive | inactive | inactive |  | inactive |  | inactive | inactive | inactive | inactive | inactive | inactive |  | inactive | inactive | inactive
20 | NC(=Nc1ccccc1)NC(=O)c1nc(Cl)c(N)nc1N | 8.91 µM (active) | inactive | 7.08 µM (active) | 7.94 µM (active) | inactive | inactive | inactive | inactive | inactive | inactive | inactive | 14.1 µM (active) | inactive | inactive | inactive |  | 
